From PubChem BioAssay
KCNQ2 inh – rat KCNQ2 potassium channel inhibitors, primary screen, cell-based, CHO-K1, FluxOR thallium flux, B-score; B-score at 10 µM; 20 min; hits give low values; AID 2156, 2009; 1.1% of 310,000 active;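 active = fluorescence ratio B-score at most minus 3 library SDs, with starting brightness B-score within 2 library SDs, cut at about -5.5 in these data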
KCNQ2 pot – potentiators of rat KCNQ2 potassium channel | B-score at 10 µM | CHO-K1 KCNQ2, FluxOR thallium flux fluorescence; hits give high values | 0.54% of 310,000 active;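 active = fluorescence ratio B-score at least 3 SD of library B-scores, with initial fluorescence B-score within 3 of them, cut at about 5.3 in these data; same plate scores as AID 2156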;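 note: B-score of peak minus minimum over baseline fluorescence ratio after K+ and Tl+ stimulus; positive B-score means potentiation of KCNQ2 with more thallium influx and brighter signal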
KCNQ2 inh conf – rat KCNQ2 potassium channel inhibitors, confirmation, cell-based, thallium flux. shares compounds with KCNQ2 inh. activity change, negative = inhibition, % at 10 µM. KCNQ2-expressing cells, inhibition; hits give low values. 57% of 1,000 active. AID 493025, 2011;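 note: 0% = vehicle wells and values are ratio percent relative to vehicle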
KCNQ1 spec – human KCNQ1 channel inhibition, counter-screen for KCNQ2 inhibitor project, cell-based, FluxOR thallium flux | shares compounds with KCNQ2 inh | KCNQ1-expressing cells, FluxOR thallium flux fluorescence; hits give low values | activity change, negative = inhibition, % at 10 µM | 15% of 1,000 active | AID 493026, 2011;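 active = activity change at least 3 SD of negative controls below their mean in both duplicate wells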;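 note: CHO cells stably transfected with KCNQ1 and depolarized by potassium stimulus; peak minus minimum fluorescence over baseline after thallium addition; 0% = vehicle negative control and -100% = blank without thallium stimulus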
Target sequence (P51787 whole entry, looked up): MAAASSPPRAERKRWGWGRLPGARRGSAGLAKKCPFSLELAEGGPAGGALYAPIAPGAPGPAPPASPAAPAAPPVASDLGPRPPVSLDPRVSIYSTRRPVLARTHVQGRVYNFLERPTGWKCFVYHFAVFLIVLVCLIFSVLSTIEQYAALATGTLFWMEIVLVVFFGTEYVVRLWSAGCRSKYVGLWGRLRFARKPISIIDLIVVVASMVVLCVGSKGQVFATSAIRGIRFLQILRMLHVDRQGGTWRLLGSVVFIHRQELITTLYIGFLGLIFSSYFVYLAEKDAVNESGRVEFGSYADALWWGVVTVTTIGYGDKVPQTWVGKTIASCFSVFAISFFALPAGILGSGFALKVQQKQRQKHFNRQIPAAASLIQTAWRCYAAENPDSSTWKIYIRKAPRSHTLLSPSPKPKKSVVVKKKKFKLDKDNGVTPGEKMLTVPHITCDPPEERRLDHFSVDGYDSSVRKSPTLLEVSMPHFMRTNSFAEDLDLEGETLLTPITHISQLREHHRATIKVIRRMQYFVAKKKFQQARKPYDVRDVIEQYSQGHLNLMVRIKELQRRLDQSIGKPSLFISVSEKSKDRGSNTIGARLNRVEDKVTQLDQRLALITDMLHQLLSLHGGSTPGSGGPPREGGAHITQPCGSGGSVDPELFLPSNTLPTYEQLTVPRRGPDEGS
CHO parental ctr – thallium flux change in parental CHO cells, counter-screen for KCNQ2 inhibitor project | shares compounds with KCNQ2 inh | hits give low values | activity change, % at 10 µM | 14% of 1,000 active | AID 493029, 2011;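 note: 0% = vehicle negative controls with stimulus buffer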
KCNQ2 inh confirm – rat KCNQ2 channel inhibitors, confirmation, cell-based, automated patch clamp, single concentration; AID 588531, 2011; calls only at 10 µM; 49% of 550 active; shares compounds with KCNQ2 inh; KCNQ2-expressing cells, automated patch clamp current
Active calls of the source: *; i = inactive; · = not tested or not shown; + = active, no number. A selection: hits, their analogues and other compounds. The true share with any hit is near 1.6%. Unless noted, the rule behind the calls is not given here.

SMILES	KCNQ2 inh	KCNQ2 pot	KCNQ2 inh conf	KCNQ1 spec	CHO parental ctr	others
CS(=O)(=O)c1ccc(-n2nnc3ccccc32)c([N+](=O)[O-])c1	i	·	·	·	·
CCN1CCN(C(=O)/C=C/c2ccc(C)o2)CC1	i	·	·	·	·
CCOC(=O)CN(c1ccccn1)S(=O)(=O)c1ccc(OC)cc1	i	·	·	·	·
Cc1ccc(C(=O)N/C(=C\c2ccc(-c3ccc(Cl)cc3)o2)C(=O)NCCCN(C)C)cc1	-7.2*	-7.2	-18%*	i	i
CC(=O)N1CCN(c2ccccc2NC(=O)COc2ccccc2C)CC1	i	·	·	·	·
Cc1ccc(C(C)C)cc1S(=O)(=O)NC1CC(C)(C)NC(C)(C)C1	i	1.7	·	·	·
COc1ccc(NC(=O)c2c3c(nc4ccccc24)CCN(Cc2ccccc2)C3)c(OC)c1	-11*	-11	i	i	i
Cc1cccc(C)c1OCc1cc(C(=O)N2CCC(c3ccccc3)CC2)no1	-9.2*	-9.2	-24%*	i	i	KCNQ2 inh confirm=+
COc1ccccc1CNC(=O)COc1ccccc1C	i	·	·	·	·
O=S(=O)(c1ccc(Cl)s1)N1CCC(Cc2ccccc2)CC1	-7.4*	-7.4	i	i	i
CC(C)CCNc1nc(-c2ccco2)c2c(c1C#N)CCCC2	-6.8*	-6.8	i	i	i
CC1CCCN(CCCN2C(=O)C3C(C(=O)Nc4cccc(Cl)c4)C4C=CC3(O4)C2C(=O)NC2CCCCC2)C1 (stereo not given)	i	0.07	·	·	·
COc1cc(C(=O)Nc2cc(-c3ccccc3)[nH]n2)cc(OC)c1OC	-6.6*	-6.6	-25%*	i	i	KCNQ2 inh confirm=i
CC(C)=CCc1c(O)cc2oc3c(CC=C(C)C)c(O)c(O)c(CC=C(C)C)c3c(=O)c2c1O	-12*	-12	-48%*	-42%*	-28%*	KCNQ2 inh confirm=i
COc1ccc(NC(=O)c2nc3nccc(C)n3n2)cn1	i	·	·	·	·
O=C1CC(SC(=Nc2ccccc2)Nc2ccccc2)C(=O)N1c1cccc2ccccc12 (stereo not given)	i	1.6	·	·	·
Cn1c(SCC(=O)c2ccccc2)nnc1-c1ccc(O)cc1	i	0.82	·	·	·
O=C(NNC(=O)c1sccc1-n1cccc1)Nc1ccc(F)cc1	i	0.77	·	·	·
O=[N+]([O-])c1cccc(-c2cn(-c3ccccc3)c(=S)[nH]2)c1	i	·	·	·	·
O=C(NCc1ccccc1)c1cccc(COc2ccccc2Cl)c1	-12*	-12	i	i	i
O=[N+]([O-])c1ccc(/C=N/Nc2nc(N3CCCCC3)nc(N3CCCCC3)n2)cc1	i	·	·	·	·
C/C(=N\O)C1(C)N(O)C(C)(C)C(c2ccco2)=[N+]1[O-] (stereo not given)	i	·	·	·	·
COc1ccc(S(=O)(=O)N2CCC(C(=O)NCc3ccncc3)CC2)cc1C	i	·	·	·	·
COc1ccc(-c2c[n+]3c4n2CCCCC4=C(c2ccc(Br)cc2)C3)cc1	-8.7*	-8.7	-33%*	i	i	KCNQ2 inh confirm=i
CCN(Cc1ccccc1)C(=O)CCc1nnc(CCCc2ccccc2)o1	-10*	-10	-26%*	i	i	KCNQ2 inh confirm=+
SMILES	KCNQ2 inh	KCNQ2 pot	KCNQ2 inh conf	KCNQ1 spec	CHO parental ctr	others
Cc1ccc(CCNC(=O)CN(C)S(=O)(=O)c2ccc3c(c2)n(C)c(=O)c(=O)n3C)cc1	i	2.2	·	·	·
Cc1ccc(-n2c(-c3ccc(Br)cc3)c[n+]3c2CCc2ccc4cccnc4c2-3)cc1	-12*	-12	-45%*	-36%*	-30%*
CC(C)c1ccc(NC(=O)C2CSC3(C)CCC(=O)N23)cc1 (stereo not given)	i	0.54	·	·	·
O=C(c1cc([N+](=O)[O-])[nH]n1)N1CCSCC1	i	·	·	·	·
CCSc1nnc(N2C(=O)c3ccc(C(=O)c4ccc(C(=O)O)cc4)cc3C2=O)s1	i	·	·	·	·
Cc1ccc(Sc2c(C)nn(C(=O)c3cccc(S(=O)(=O)N4CCOCC4)c3)c2C)cc1	-9*	-9	-33%*	i	i	KCNQ2 inh confirm=i
Cc1ccc(Sc2ccc(NC(=O)c3ccc(S(C)(=O)=O)cc3Cl)cc2)cc1	-8.8*	-8.8	i	i	i
Cn1cc(SCC(=O)N2CCOCC2)c2ccccc21	i	·	·	·	·
CC(CCc1ccccc1)NC(=O)c1cccs1 (stereo not given)	i	·	·	·	·
O=C(CSc1nnc(-c2ccncc2)n1Cc1ccco1)OC1CCCCC1	i	·	·	·	·
Cc1cc(NC(=O)CSc2ccc(-c3ccc(F)cc3)nn2)no1	i	·	·	·	·
CCCCN1C(=O)c2ccc(C(=O)NC3=NCCS3)cc2C1=O	i	·	·	·	·
S=C1NC2=C(CCC/C2=C\c2ccccc2)C(c2ccccc2)N1 (stereo not given)	i	0.15	·	·	·
Cc1c(NC(=O)CSc2nnc(-c3cccc(Cl)c3)o2)c(=O)n(-c2ccccc2)n1C	i	·	·	·	·
CCOC(=O)c1c(NC(=O)c2ccco2)sc2c1CCCC2	i	0.59	·	·	·
CCCOc1ccc(C(=O)NC2CCSc3ccccc32)cc1 (stereo not given)	i	·	·	·	·
CSc1ccc(/C=C/C(=O)N2CCN(c3ccccn3)CC2)cc1	i	0.13	·	·	·
O=C1C(Oc2ccccc2)C(c2cccs2)N1Cc1ccc2c(c1)OCO2 (stereo not given)	i	0.4	·	·	·
O=C(O)c1cc(-c2ccc(-c3c(-c4ccc5c(c4)OCO5)noc3-c3ccsc3)cc2)nc2ccccc12	i	·	·	·	·
CN(CC(=O)NCCc1ccccc1)S(=O)(=O)c1ccccc1	i	·	·	·	·
CCN1/C(=C/C=C/c2sc3ccccc3[n+]2CC)Sc2ccccc21	-6.9*	-6.9	i	i	i
CSCCC(NC(=O)c1ccc(Cl)cc1Cl)C(=O)NCc1ccccn1 (stereo not given)	i	·	·	·	·
O=C(CSc1nc2nc(-c3cccs3)cc(C(F)(F)F)c2c(=O)[nH]1)Nc1ccc(F)c(F)c1	i	1.3	·	·	·
